TRPM1 prom inh: reduces MITF-dependent TRPM1 promoter luciferase signal; SK-MEL-5 TRPM1 promoter luciferase, 24 h; inhibition, % at 12.5 µM; 0.83% of 330,000 active; AID 488899;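 active = mean inhibition across replicates of 60% or more, whatever share of single replicates reaches that level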
Peg3 promoter: reduces Peg3 promoter-driven luciferase expression in HeLa. HeLa PEG-Prom luciferase reporter, luminescence, overnight. inhibition, % at 20 µM. 1.7% of 360,000 active;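 active = inhibition of at least 50% at 20 µM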
KKLEB tox: CF airway cell cytotoxicity counter-screen. AID 602141. KKLEB CF airway cells viability, ATPlite luminescence, overnight; hits give low values; cells stimulated with P. aeruginosa culture filtrate. activity change (cytotoxicity), % at 5 µM. 0.36% of 360,000 active;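 active = corrected activity change at or below -50% at 5 µM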
CF NFkB block: cystic fibrosis NF-kB activation inhibition; KKLEB NF-kB-GFP reporter, PAF-induced, GFP fluorescence overnight; inhibition, % at 5 µM; 0.86% of 360,000 active; AID 588850;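 active = at least 50% inhibition at 5 µM, scaled per plate between neutral and stimulator controls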;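 also: PAF is a Pseudomonas aeruginosa culture filtrate used as stimulus; plate controls were PAF-stimulated DMSO wells for no effect and unstimulated DMSO wells for full effect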
HIF-2a inh: blocks HIF-2a reporter activity. inhibition, % at 18.8 µM. 786-0 RCC cells HIF-2a reporter, luciferase luminescence, overnight. 0.72% of 360,000 active;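 active = inhibition of the luminescence signal of 40% or more relative to plate controls, in a single-dose primary screen at 18.75 µM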
B2AR ag: agonists of human beta-2 adrenergic receptor inducing internalization; Am2.2-beta2AR cells, FAP receptor internalization, flow cytometry; response, % (test concentration not listed); 0.43% of 340,000 active;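 active = response above a set limit, near 3 SD of response in nonfluorescent compounds, cut at about 42% in these data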
Target sequence (P07550 whole entry, looked up): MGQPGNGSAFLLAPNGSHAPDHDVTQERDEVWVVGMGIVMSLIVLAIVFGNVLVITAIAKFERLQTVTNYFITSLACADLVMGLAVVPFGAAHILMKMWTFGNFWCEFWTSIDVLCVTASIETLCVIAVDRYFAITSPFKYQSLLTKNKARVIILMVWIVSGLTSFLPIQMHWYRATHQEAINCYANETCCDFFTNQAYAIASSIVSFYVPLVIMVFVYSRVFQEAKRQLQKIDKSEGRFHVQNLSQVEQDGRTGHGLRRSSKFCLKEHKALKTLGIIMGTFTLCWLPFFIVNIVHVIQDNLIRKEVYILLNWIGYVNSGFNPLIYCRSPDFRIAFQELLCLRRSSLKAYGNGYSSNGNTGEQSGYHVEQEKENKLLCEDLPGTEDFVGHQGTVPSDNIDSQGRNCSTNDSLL
Active calls of the source: *. Only some compounds are listed: those with a hit (about 2.8% of all), similar ones and a draw of the others.

What do the screens show for `O=C(O)c1ccccc1Nc1cccc(C(F)(F)F)c1`?
TRPM1 prom inh: -4; Peg3 promoter: 1; KKLEB tox: -59*; CF NFkB block: 12; HIF-2a inh: -13; B2AR ag: -6

Results for COc1ccc(N2CSC(=S)N(c3ccc(OC)cc3)C2)cc1 ?
Peg3 promoter: -44; KKLEB tox: -4; CF NFkB block: 8; HIF-2a inh: -67

Results for COC(=O)C1=C(C)N(Cc2ccccc2)C(=NCCc2c[nH]c3ccccc23)N[C@H]1c1cccc(F)c1 ?
TRPM1 prom inh: 46; Peg3 promoter: 102*; KKLEB tox: -23; CF NFkB block: 24; HIF-2a inh: 3; B2AR ag: 18

Results for Cc1ccccc1NC(=S)NCc1ccc2c(c1)cc(C)n2C ?
TRPM1 prom inh: 0; Peg3 promoter: -44; KKLEB tox: -11; CF NFkB block: 18; HIF-2a inh: -74; B2AR ag: 52*

Results for Cc1ccc([C@@H]2C[C@H]3[C@@H](CN2S(=O)(=O)c2ccc(Cl)cc2)C(=O)C[C@@H](c2ccc(Cl)cc2)N3S(=O)(=O)c2ccccc2C)cc1 ?
Peg3 promoter: 1; KKLEB tox: 2; CF NFkB block: 4; HIF-2a inh: 8

How did COc1ccc(/C=C2\SC(=S)N(CCC(=O)NC3C=CS(=O)(=O)C3)C2=O)cc1 (stereo unspecified) do in these assays?
TRPM1 prom inh: 16; Peg3 promoter: -47; KKLEB tox: 8; CF NFkB block: 12; HIF-2a inh: 75*; B2AR ag: 4

What do the screens show for `COC(=O)[C@]12CCCCC=C1N(Cc1ccccc1)C(=O)[C@H](CC(=O)N1CCCC1)C2`?
HIF-2a inh: 6

What do the screens show for `O=C(Nc1ccc([N+](=O)[O-])cc1)c1nc[nH]c1C(=O)NC1CCCCC1`?
TRPM1 prom inh: 10; Peg3 promoter: 49; KKLEB tox: -51*; CF NFkB block: 35; HIF-2a inh: 19; B2AR ag: 4

Results for COc1cc(C=O)c(Br)cc1OCc1ccc(C)cc1 ?
TRPM1 prom inh: -7; Peg3 promoter: -178; KKLEB tox: 19; CF NFkB block: -19; HIF-2a inh: -340; B2AR ag: 8

What do the screens show for `Cc1ccccc1-c1cc2nc(NCCOc3ccccc3Cl)n(C)c(=O)c2s1`?
Peg3 promoter: 14; KKLEB tox: 2; CF NFkB block: -5; HIF-2a inh: -13

How did COc1ccc(C(=O)NC(=S)Nc2cc3oc4ccccc4c3cc2OC)cc1 do in these assays?
TRPM1 prom inh: -25; Peg3 promoter: 5; KKLEB tox: -41; CF NFkB block: 33; HIF-2a inh: -3; B2AR ag: -2

What do the screens show for `COC(=O)c1cn(CC(C)n2c(=O)c3ccccc3n2Cc2cc(C(C)C)no2)nn1` (stereo unspecified)?
HIF-2a inh: -3

How did CCCOc1ccc(-c2nnc(-c3ccncc3)o2)cc1 do in these assays?
TRPM1 prom inh: -42; Peg3 promoter: -281; KKLEB tox: -53*; CF NFkB block: 0; HIF-2a inh: -167; B2AR ag: -19

Results for CCOC(=O)c1c(C)n(-c2ccc(C)cc2)c2ccc(OCC(O)CNCC3CCCO3)cc12 (stereo unspecified) ?
TRPM1 prom inh: 69*; Peg3 promoter: 86*; KKLEB tox: -37; CF NFkB block: 41; HIF-2a inh: 12; B2AR ag: 21

How did CCCCCc1cc(=O)oc2c(C(CCN3CCCC(C)C3)c3ccc(OC)cc3)c(OC)cc(OC)c12 (stereo unspecified) do in these assays?
TRPM1 prom inh: 47; Peg3 promoter: 96*; KKLEB tox: -22; CF NFkB block: 14; HIF-2a inh: 7; B2AR ag: 34

Results for N#Cc1c(-c2ccc(F)cc2)cc(-c2cccnc2)nc1N ?
TRPM1 prom inh: 2; Peg3 promoter: 53*; KKLEB tox: -36; CF NFkB block: 4; HIF-2a inh: 8; B2AR ag: 6

What do the screens show for `CCN(CC)CCNC(=O)c1cc(-c2ccc(Br)s2)nc2ccccc12`?
TRPM1 prom inh: -11; Peg3 promoter: 101*; KKLEB tox: -8; CF NFkB block: -2; HIF-2a inh: -35; B2AR ag: 14

How did COc1cc(C(=O)N/N=C(\C)c2ccccn2)cc(OC)c1OC do in these assays?
TRPM1 prom inh: 39; Peg3 promoter: 58*; KKLEB tox: 15; CF NFkB block: -1; HIF-2a inh: -3; B2AR ag: -1

How did O=[N+]([O-])c1ccc(/C=N/Nc2nc(-c3ccccc3)c3cc(Br)ccc3n2)o1 do in these assays?
TRPM1 prom inh: 8; Peg3 promoter: 62*; KKLEB tox: 3; CF NFkB block: -22; HIF-2a inh: 5; B2AR ag: -37

How did O=C(CCN1C(=O)/C(=C/c2ccccc2F)SC1=S)N[C@@H](CO)Cc1ccccc1 do in these assays?
TRPM1 prom inh: 5; Peg3 promoter: 68*; KKLEB tox: -1; CF NFkB block: 16; HIF-2a inh: 8; B2AR ag: 0

How did CC1CN(S(=O)(=O)c2cccc(C(=O)N(C)C3CCCCC3)c2)CC(C)O1 (stereo unspecified) do in these assays?
Peg3 promoter: 13; KKLEB tox: -1; CF NFkB block: -11; HIF-2a inh: 9

Results for CCn1nc(NS(=O)(=O)c2ccccc2)c2cc3ccccc3nc21 ?
TRPM1 prom inh: 15; Peg3 promoter: 11; KKLEB tox: -26; CF NFkB block: 1; HIF-2a inh: 16; B2AR ag: 3

What do the screens show for `CC(=C\c1ccccc1)/C=C1/SC(=S)N(CCC(=O)O)C1=O`?
TRPM1 prom inh: 5; Peg3 promoter: -34; KKLEB tox: 4; CF NFkB block: 6; HIF-2a inh: 81*; B2AR ag: -4

Results for CC(C)(C)c1ccc(C2CC2C(=O)N/N=C\c2ccc[nH]2)cc1 (stereo unspecified) ?
TRPM1 prom inh: 5; Peg3 promoter: -8; KKLEB tox: -42; CF NFkB block: 58*; HIF-2a inh: -25; B2AR ag: 54*

How did CC(c1nc2ccccc2n1Cc1ccccc1)n1c(-c2cnccn2)nc2ccccc21 (stereo unspecified) do in these assays?
HIF-2a inh: 11

What do the screens show for `CC(C)=C1CCC(C)CC1=NNC(N)=S` (stereo unspecified)?
TRPM1 prom inh: -2; Peg3 promoter: 13; KKLEB tox: 1; CF NFkB block: 5; HIF-2a inh: 7; B2AR ag: 1

What do the screens show for `Cc1c(Cl)cccc1NC(=S)/C(=C(\[O-])c1ccc(Cl)s1)[n+]1ccccc1`?
TRPM1 prom inh: 20; Peg3 promoter: 58*; KKLEB tox: 9; CF NFkB block: -7; HIF-2a inh: -10; B2AR ag: 4

How did COc1cc(C(=S)N2CCOCC2)cc(OC)c1OC(=O)c1ccccc1Cl do in these assays?
Peg3 promoter: 13; KKLEB tox: -8; CF NFkB block: -37; HIF-2a inh: 7

What do the screens show for `O=C(CSC1=NS(=O)(=O)c2cc(F)ccc2N1)Nc1ccccc1`?
TRPM1 prom inh: -4; Peg3 promoter: 6; KKLEB tox: -1; CF NFkB block: 15; HIF-2a inh: 6; B2AR ag: 3

Compound activity from PubChem.
